Compounds with a hit are over-represented: about 1.6% of the library has one in this group of screens.
PKA-R1A act: activates the PKA-R1A holoenzyme complex; AID 504707; 340,000 compounds, 0.083% hits; PKA-R1A dissociation, Cy5-IP20 fluorescence polarization; scaled: DMSO 0%, 113 µM cGMP 100%; activation, % at 11.4 µM; P00514+P68181;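 active = percent activation above the mean of all tested compounds plus 3 SD, cut at about 19% in these data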;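 note: higher means more PKAc released from R1A so a rise in polarization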
ATG4B inhibitor: inhibitors of human ATG4B cysteine protease; Q9Y4P1; ATG4B cleavage of LC3-PLA2, NBD-HPC fluorescence, 1 h; inhibition, % at 8.33 µM; 340,000 compounds, 0.51% hits; AID 504462; in the data active = inhibition above about 40%
VLA-4 inh: inhibition in a human VLA-4 binding assay. VLA-4 expressing cells, ligand binding flow cytometry. 330,000 compounds, 0.2% hits. P13612. inhibition, % (about 7 µM as worked out from the volumes in the protocol); in the data active = inhibition above about 50%
NRP1-CendR mod: NRP-1/CendR interaction modulation | FAM-RPARPAR peptide binding to NRP-1, fluorescence polarization | inhibition, % at 25 µM | 360,000 compounds, 0.85% hits;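 active = inhibition or corrected inhibition above about 18%, plus a signal ratio from 0.5 to 1.5, limit read from the data, passing the limit was not always enough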
Target sequence (O14786 whole entry, looked up): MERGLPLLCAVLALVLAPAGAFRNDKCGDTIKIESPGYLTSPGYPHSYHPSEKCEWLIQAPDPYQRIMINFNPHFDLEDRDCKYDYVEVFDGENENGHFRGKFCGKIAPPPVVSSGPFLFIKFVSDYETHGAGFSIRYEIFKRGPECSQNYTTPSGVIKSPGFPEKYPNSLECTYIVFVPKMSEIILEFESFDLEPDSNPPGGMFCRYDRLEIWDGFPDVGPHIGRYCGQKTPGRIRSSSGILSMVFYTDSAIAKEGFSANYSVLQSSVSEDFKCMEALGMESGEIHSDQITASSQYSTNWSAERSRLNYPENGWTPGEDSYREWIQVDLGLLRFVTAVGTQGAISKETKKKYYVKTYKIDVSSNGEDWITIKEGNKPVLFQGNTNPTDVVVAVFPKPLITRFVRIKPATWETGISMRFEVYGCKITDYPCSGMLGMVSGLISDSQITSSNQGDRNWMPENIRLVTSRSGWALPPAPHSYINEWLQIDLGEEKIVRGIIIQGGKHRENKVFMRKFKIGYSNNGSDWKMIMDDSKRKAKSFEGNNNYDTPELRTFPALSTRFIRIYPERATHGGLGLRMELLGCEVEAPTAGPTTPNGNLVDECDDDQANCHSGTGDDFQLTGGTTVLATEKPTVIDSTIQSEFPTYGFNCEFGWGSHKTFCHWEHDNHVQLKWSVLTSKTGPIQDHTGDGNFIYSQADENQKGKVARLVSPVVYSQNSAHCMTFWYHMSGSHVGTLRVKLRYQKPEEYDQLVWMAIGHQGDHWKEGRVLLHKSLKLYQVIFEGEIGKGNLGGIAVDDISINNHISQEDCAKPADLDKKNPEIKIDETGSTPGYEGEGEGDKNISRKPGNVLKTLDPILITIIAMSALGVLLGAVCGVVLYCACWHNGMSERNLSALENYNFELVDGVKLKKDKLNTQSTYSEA
PKA-R2B act: activators of human PKA-R2B complex | 340,000 compounds, 0.079% hits | P22694+P31323 | PKA-R2B holoenzyme dissociation, Cy5-IP20 fluorescence polarization; R2B truncated from residue 108, S112A mutant; 0% DMSO only, 100% 113 µM cGMP | AID 504700 | activation, % at 11.4 µM;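 active = activation above a cutoff set at the mean over all compounds plus 3 SD, cut at about 18% in these data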;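 note: higher means more holoenzyme dissociation and a rise in polarization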
Large screens that a line does not name were inactive.

Cc1cc(C(=O)CSc2nc(N)cc(=O)[nH]2)c(C)n1CC1CCCO1 (stereo not drawn)	NRP1-CendR mod 21
CCOc1ccccc1NC(=O)Nc1ccc(CC#N)cc1	none
Cc1ccc(/C=N\NC(=O)Cc2noc3ccccc23)cc1	none
O=S(=O)(Nc1ccccn1)c1cccs1	none
CCCSc1ccc([C@H]2N[C@@](C)(C(=O)OC)[C@H]3C(=O)N(C)C(=O)[C@@H]23)cc1OC	NRP1-CendR mod 28
Cc1cc2cc(CNC(=O)c3ccc(S(=O)(=O)N4CCCC4)cc3)ccc2n1C	NRP1-CendR mod 26
COc1ccccc1/C=N/NC(=O)CN(C1=NS(=O)(=O)c2ccccc21)c1ccccc1	NRP1-CendR mod 26
Cc1ccc(C(=O)NCCCc2ccccc2)c(C)c1	NRP1-CendR mod 22
COc1ccc(/C=C2\SC(=O)N(CCNC(=O)Cn3[nH]c(=O)c4ccccc4c3=O)C2=O)cc1	NRP1-CendR mod 29.4
O=S(=O)(NCC1CCCO1)c1ccc(Cl)c2ccccc12 (stereo not drawn)	none (no result: ATG4B inhibitor, VLA-4 inh)
Cn1cnc([N+](=O)[O-])c1NC(C)(C)C	NRP1-CendR mod 29
CCCN(CCC)C(=O)Cn1c(=O)c2sccc2n2c(=S)sc(-c3ccccc3)c12	NRP1-CendR mod 42
NS(=O)(=O)c1ccc(NC2=CC(=O)C(=O)c3ccccc32)cc1	NRP1-CendR mod 31
Nc1cc(=O)n(Cc2ccccc2)c(=O)n1-c1ccc(F)cc1	none
O=C(NCc1cccc(F)c1)c1[nH]c(C(F)(F)F)nc1-c1ccccc1	none (no result: PKA-R1A act, ATG4B inhibitor, VLA-4 inh, PKA-R2B act)
Brc1ccc(CSc2nnc(-c3ccccn3)n2Cc2ccco2)cc1	ATG4B inhibitor 50.1
COc1ccccc1C(=O)NC(=O)COC(=O)c1cccc(OC(F)F)c1	none
O=C(Nc1cccc2c1CCCC2)c1cc(C2CCCCN2C(=O)CCCc2ccccc2)on1 (stereo not drawn)	NRP1-CendR mod 52 (no result: PKA-R1A act, ATG4B inhibitor, VLA-4 inh, PKA-R2B act)
COC(=O)C[C@@H]1CC[C@H](NC(=O)Nc2cccc(F)c2)[C@@H](CO)O1	none (no result: PKA-R1A act, ATG4B inhibitor, VLA-4 inh, PKA-R2B act)
CCOC(=O)C1=C(C)N(CCCC(=O)O)C(=O)NC1c1ccccc1 (stereo not drawn)	NRP1-CendR mod 29.9
O=C1C=C(NCCc2cc(Br)c(O)c(Br)c2)C(=O)c2ncccc21	NRP1-CendR mod 42 (no result: VLA-4 inh)
O=C1c2cccnc2C(=O)N1CO	none
O=C1/C(=C\c2cccc([N+](=O)[O-])c2O)SC(=S)N1Cc1ccccc1	ATG4B inhibitor 47
O=c1[nH]nc2c3ccccc3occ1-2	none (no result: PKA-R1A act, ATG4B inhibitor, VLA-4 inh, PKA-R2B act)
OCC[C@@H]1C[C@@H](O)[C@H](O)[C@]2(OCc3ccccc32)O1	NRP1-CendR mod 27
COCCCNC(=O)C[C@@H]1C[C@@]2(C(=O)OC)CC(C)(C)CC=C2N(Cc2ccccc2)C1=O	none (no result: PKA-R1A act, ATG4B inhibitor, VLA-4 inh, PKA-R2B act)
CCOc1ccc(S(=O)(=O)NCCC(=O)N(C)Cc2cccs2)cc1	none
COc1ccccc1C(=O)N/C(=C\c1cn(S(=O)(=O)N(C)C)c2ccccc12)C(=O)NCCCN1CCOCC1	NRP1-CendR mod 44.0
Cc1ccsc1/C=N/NC(=O)CNC(=O)c1cccc([N+](=O)[O-])c1C	VLA-4 inh 55.6
Cc1cnc(C(=O)OCC(=O)N2c3ccccc3NC(=O)C2(C)C)cn1	none
CCN(CC)c1ccc(N=Cc2ccccc2[N+](=O)[O-])cc1	ATG4B inhibitor 55.1
COC(C[C@@H]1O[C@H]1C(=O)COCc1ccccc1)OC	NRP1-CendR mod 28.2 (no result: VLA-4 inh)
COc1ccc(C2=Nc3ccccc3NC(=O)C2N(C(=O)c2cnc(C)cn2)c2ccc(N3CCOCC3)cc2)cc1 (stereo not drawn)	NRP1-CendR mod 22 (no result: PKA-R1A act, ATG4B inhibitor, VLA-4 inh, PKA-R2B act)
CCOC(=O)c1c(NC(=O)c2c(C)noc2C)sc2c1CCCCC2	NRP1-CendR mod 34.9
CCOC(=O)c1[nH]c2ccc(Br)cc2c1NC(=O)CCN1CCCC(C)(C)C1	NRP1-CendR mod 29.2
COc1cc2c(cc1OC)C(C)N(CCc1ccc(Cl)cc1)CC2 (stereo not drawn)	none (no result: PKA-R1A act, PKA-R2B act)
CCOC(=O)[C@H]1[C@H]2COc3ccc(OC)cc3[C@@H]2N2C(=O)CN(Cc3ccco3)C(=O)[C@@]12C	NRP1-CendR mod 22
Cc1ccc(/C=C/C2=NN(C)C(=O)CC2)cc1	NRP1-CendR mod 36.0
CN(C)S(=O)(=O)n1cc(/C=C(\NC(=O)c2ccccc2)C(=O)NCCCN2CCOCC2)c2ccccc21	none
Cc1cccc(C)c1NC(=O)CN1CCN(C(=O)c2ccc(OCc3cn4ccccc4n3)cc2)CC1	NRP1-CendR mod 30
Cc1occc1C(=O)Nc1cccc(Cl)c1Cl	NRP1-CendR mod 29.1
CCOC(=O)c1cnc(-c2ccccc2)nc1Oc1ccc(OC)cc1	NRP1-CendR mod 26.0
COc1ccc(/C=C/c2noc(-c3ccccc3O)n2)cc1	none
O=C(O)c1ccccc1OCCN1CCCC1=O	none
CC1(C(=O)NCC2CC2)Cc2c(-c3cccc(C(F)(F)F)c3)ccnc2O1 (stereo not drawn)	NRP1-CendR mod 35 (no result: PKA-R1A act, ATG4B inhibitor, VLA-4 inh, PKA-R2B act)
Cc1cc2c(cc1S(=O)(=O)NC1CCCCC1C)OCC(=O)N2 (stereo not drawn)	NRP1-CendR mod 40
Cc1nn(-c2ccccc2)c(C)c1C(=O)OCC(=O)N1c2ccccc2NC(=O)C1(C)C	NRP1-CendR mod 30
Cc1cc2[nH]c(=O)c(=O)[nH]c2cc1S(=O)(=O)NC1CCCCC1C (stereo not drawn)	none
CCOC(=O)C[C@H]1c2cc(C(F)(F)F)ccc2S(=O)(=O)N1C(C)C	NRP1-CendR mod 34
COC(=O)[C@]12CCCCC=C1N(CCc1ccc(OC)c(OC)c1)C(=O)[C@H](CC(=O)NCc1cccs1)C2	none (no result: PKA-R1A act, ATG4B inhibitor, VLA-4 inh, PKA-R2B act)
CCN(CC)S(=O)(=O)c1ccc(-c2nnc(SCC(=O)N3c4ccccc4CC3C)o2)cc1 (stereo not drawn)	none
O=C(c1ccco1)N1CCN(C(=O)c2ccccc2OC(=O)C23CC4CC(CC(C4)C2)C3)CC1	NRP1-CendR mod 20 (no result: VLA-4 inh)
O=C(COC(=O)Cn1cnc2ccccc21)Nc1ccc(Br)cc1	NRP1-CendR mod 32 (no result: ATG4B inhibitor, VLA-4 inh)
CS(=O)(=O)N(CC(=O)Nc1cc(Cl)ccc1Cl)c1ccccc1Cl	none
CC(=O)OCC1OC(OCc2cn(C[C@H]3CC[C@@H]([C@@H]4CC[C@H](Cn5cc(COC6OC(COC(C)=O)C(OC(C)=O)C(OC(C)=O)C6OC(C)=O)nn5)O4)O3)nn2)C(OC(C)=O)C(OC(C)=O)C1OC(C)=O (stereo partly drawn)	none
Cc1cnc(CNC(=O)C2CCC(=O)N(Cc3ccc(Cl)cc3)C2)[nH]1 (stereo not drawn)	none
CCCS(=O)(=O)NC(=O)C1(C)CCCN(C(=O)c2ccc(C(=O)OC)cc2)C1 (stereo not drawn)	none (no result: PKA-R1A act, ATG4B inhibitor, VLA-4 inh, PKA-R2B act)
O=C(O)CCNc1ccc(NCCC(=O)O)c2c1C(=O)c1ccccc1C2=O	NRP1-CendR mod 46
COc1cccc2cc(C(C)N(CCCN3CCOCC3)C(=S)Nc3cc(C)cc(C)c3)oc12 (stereo not drawn)	none
O=C(COc1ccc2c3c(c(=O)oc2c1)CCCC3)NCCN1CCOCC1	NRP1-CendR mod 24
Cc1ccc(OCCN2C(=O)C(=O)c3cc(C)ccc32)cc1	none
O=C(CN1CCOCC1)Nc1nc(-c2ccccc2Cl)cs1	none
CC(=O)Nc1ccc2nc(-c3cccs3)[nH]c2c1	VLA-4 inh 94
Cc1cc(NC(=O)CSc2nc(N)c(NC(=O)c3ccccc3)c(=O)[nH]2)no1	none
CCn1cc(C(=O)N2CCN(c3ccccn3)CC2)c2cc(OC)c(OC)cc2c1=O	none
CN(Cc1ccc(Cl)cc1)C(C(=O)NC1CCCCC1)c1cc2ccccc2o1 (stereo not drawn)	none (no result: PKA-R1A act, ATG4B inhibitor, VLA-4 inh, PKA-R2B act)
